Experimental data taken from PubChem BioAssay (NCI).
The panel holds about 83,000 compounds, 20% with a hit somewhere; the sample as a whole holds those more often.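 Percent growth is the endpoint: 0 to 100 indicates growth inhibition (40 means 60% inhibition), 0 means no net growth, and negative values indicate cell death.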 Calls of active or inactive are those of the source. The calls were made as follows: active = growth percent below 10; inactive = the rest.

test system: HL-60(TB) leukemia; test: NCI-60 one-dose screen, 48 h (100 = growth as untreated, 0 = no growth, -100 = all killed); conditions: 10 µM unless noted

For C[C@@]1(CO)[C@H](O)CC[C@@]2(C)[C@H]1CC[C@H]1C[C@@H]3C[C@@]12CC[C@@]3(O)COC(=O)CN, which growth is on record?
Its growth is 3.18% (active).

COc1ccc(C(=O)/C=C/c2ccc(C)cc2)cc1OC was tested. Which growth did it give?
Its growth is 58.4% (inactive).

CCN1CCN(c2cc(C)nc(N(CCNc3ccnc4cc(Cl)ccc34)Cc3ccc4c(c3)OCO4)n2)CC1 was tested. Which growth did it give?
The growth was -61.8% (active).

With CC(C)OC(C(=O)O)c1ccccc1 (configuration not stated) as the compound, how does the growth read?
The growth was 129% (inactive).

For O=C1C=CC2(O)OC/C(=C\c3ccccc3)C(O)=C2C1=O (configuration not stated), which growth is on record?
The growth was 4.63% (active).

CCCCNc1ccc(-c2ccc(NCCCC)cc2)cc1 was tested. Which growth did it give?
Its growth is 45.4% (inactive).

For CCCN1CCN(c2ccc3nc(-c4ccc5nc(-c6ccc(OCC)c(OCC)c6)[nH]c5c4)[nH]c3c2)CC1, which growth is on record?
Its growth is -23.1% (active).

Which growth does the source give for CC(C)c1nc(N(C)S(C)(=O)=O)nc(-c2ccc(F)cc2)c1/C=C/[C@@H](O)C[C@@H](O)CC(=O)O here?
The growth was 114% (inactive).

How did the growth turn out when CCN(CC)CCC(CNc1ccnc2cc(Cl)ccc12)c1ccccc1 (configuration not stated) was run?
The growth was 58.5% (inactive).

How did the growth turn out when O=C(Nc1cccc2c1CCCC2)c1cc2ccccc2cc1O was run?
Its growth is 14.9% (inactive).

CCSc1sc(-c2ccc(C)cc2)nc1[P+](c1ccccc1)(c1ccccc1)c1ccccc1 was tested. Which growth did it give?
Its growth is -47% (active).

For CN1C(=O)N(C)C2C1NN=c1s/c(=C\c3ccc(Br)cc3)c(=O)n12 (configuration not stated), which growth is on record?
Its growth is -13.8% (active).

With CCC(C)(C)c1ccc(Nc2ccc(Nc3ccc(C(C)(C)CC)cc3)cc2)cc1 as the compound, how does the growth read?
The growth was 47.5% (inactive).

How did the growth turn out when COc1ccc2c(c1)c(-c1ccc(-c3cn(C)c4ccc(OC)cc34)[nH]1)cn2C was run?
Its growth is -24.7% (active).

CSC1=Nc2c(c(C)c(-c3ccccc3)n2CCCN2CCCCC2)C2=NC(=O)C[C@H](C)N12 was tested. Which growth did it give?
The growth was -33.2% (active).

OC(CNc1ccnc2cc(Cl)ccc12)CNc1ccnc2cc(Cl)ccc12 was tested. Which growth did it give?
Its growth is -5.79% (active).

CC/C(Cc1ccccc1)=C(\c1ccc(OCCN2CCCCCC2)cc1)c1ccc(OC(=O)NCc2ccccc2)cc1 was tested. Which growth did it give?
Its growth is 37% (inactive).

CC(=O)c1ccc2c(c1)CCc1ccccc1-2 was tested. Which growth did it give?
The growth was 126% (inactive).

COc1cc(Nc2ncccc2NC(=O)c2cn(Cc3cccc(Oc4ccccc4)c3)nn2)cc(OC)c1 was tested. Which growth did it give?
Its growth is 64.6% (inactive).

Which growth does the source give for CC1CCCC(C(=O)O)C1C(=O)O (configuration not stated) here?
Its growth is 81.8% (inactive).

Which growth does the source give for c1ccc(Sc2ccccc2)cc1 here?
The growth was 85.8% (inactive).

With CC[C@@H](C(=O)[C@@H](C)[C@@H](O)[C@H](C)[C@@H]1O[C@@H]([C@@H](CC)C(=O)N(CC)CC)CC[C@@H]1C)C1O[C@]2(C=CC(=O)[C@]3(CC[C@@](C)([C@H]4CC[C@](O)(CC)[C@H](C)O4)O3)O2)[C@H](C)C[C@@H]1C (some centres not stated) as the compound, how does the growth read?
Its growth is -36.4% (active).

CC1(C)CC[C@]23CC[C@]4(C)[C@H](CC[C@@H]5[C@@]6(C)C/C(=C/c7cccnc7)C(=O)C(C)(C)[C@@H]6CC[C@]54C)[C@H]2[C@H]1OC3=O was tested. Which growth did it give?
The growth was -0.84% [100 µM] (active).

OC(c1cccc(OCc2ccccc2)c1)c1nnc(-c2ccccc2)o1 (configuration not stated) was tested. Which growth did it give?
Its growth is 96.3% (inactive).

How did the growth turn out when Cc1ccc2nc(NC(=O)CSc3nc(-c4ccccc4)c(C#N)c4nnnn34)sc2c1 was run?
The growth was 99.5% (inactive).

For C=CC(=O)Nc1cccc(-c2nc(SC)nc(NCCN3CCOCC3)c2C#N)c1, which growth is on record?
The growth was 94.9% (inactive).

With Cc1ccccc1N1C(c2ccccc2)=NNC12C=CC(=O)c1c(O)cccc12 (configuration not stated) as the compound, how does the growth read?
Its growth is 70.2% (inactive).

Which growth does the source give for CCN(CC)c1ccc(/C=C2\Oc3ccc(O)c(I)c3C2=O)cc1 here?
Its growth is 18.5% (inactive).

COc1cc2oc3cc(=O)cc4oc(-c5ccccc5)cc(c2c2c1CCC(c1ccccc1)O2)c43 (configuration not stated) was tested. Which growth did it give?
The growth was 138% (inactive).

With CC(=O)Nc1ccc(C(=O)COc2ccc(/C=C3\CCc4ccccc4C3=O)cc2)cc1 as the compound, how does the growth read?
Its growth is 102% (inactive).

How did the growth turn out when CCN(CC)c1cc(C)c(Cc2c(OC)ccc3ccccc23)cc1C was run?
Its growth is 82.2% (inactive).

Which growth does the source give for Cc1ccc(/C=C/C(=O)C(=O)/C=C/c2ccc(C)cc2)cc1 here?
The growth was 93.3% (inactive).

COc1cccc(-c2nc3sccn3c2/C=C/C(=O)c2ccc(C(F)(F)F)cc2)c1 was tested. Which growth did it give?
The growth was 46.2% (inactive).

Which growth does the source give for CCn1c2c(c3ccccc31)SC1c3cccn3CCN1C2=S (configuration not stated) here?
The growth was 87.5% (inactive).

For N=C(N)c1ccc(-c2ccc(-c3ccco3)o2)cc1F, which growth is on record?
The growth was -17.1% (active).

For C(/C=C/c1ccccc1)=Nc1ccc(CCc2ccc(N=C/C=C/c3ccccc3)cc2)cc1, which growth is on record?
The growth was 42.9% (inactive).

How did the growth turn out when CN(C)c1ccc(/C=C\N=Nc2ccc(Br)cc2)cc1 was run?
Its growth is 16.6% (inactive).
